How the values were obtained:
Experiment in all cases: PBM binding z-score (relative to random genomic background probes); higher = stronger binding; sequences stand for … in GC…GCGATTGACAGCGTAGAATGAAGG
[1] = test system: FXR:RXRa (NR concentration 270 nM, RXRa partner concentration 90 nM)
Outline: (§1)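 Binding buffer was PBS pH 7.4 with 2% milk, 0.02% Triton X-100, 1 mM DTT, 0.2 mg/mL BSA and 0.4 mg/ml salmon testes DNA. In it, ligand-free nuclear receptor dimers were incubated 1 h on custom Agilent 4×180K protein-binding microarrays carrying double-stranded probes. Antibodies against each partner (one per run) detected binding, and z-scores were calculated against random background probes after regression normalization of scanned fluorescence.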

[2] = test system: LXRa:RXRa (NR concentration 270 nM, RXRa partner concentration 90 nM)
Outline: as §1

[3] = test system: LXRa homodimer (NR concentration 270 nM)
Outline: as §1

[4] = test system: LXRb:RXRa (NR concentration 270 nM, RXRa partner concentration 90 nM)
Outline: as §1

[5] = test system: LXRb homodimer (NR concentration 270 nM)
Outline: as §1

[6] = test system: PPARa:RXRa (NR concentration 270 nM, RXRa partner concentration 90 nM)
Outline: as §1

[7] = test system: PPARg:RXRa (NR concentration 180 nM, RXRa partner concentration 90 nM)
Outline: as §1

[8] = test system: PPARg:RXRa 270nM:90nM, anti-RXR (NR concentration 270 nM, RXRa partner concentration 90 nM)
Outline: as §1

[9] = test system: PPARg:RXRa 30nM:10nM, anti-RXR (NR concentration 30 nM, RXRa partner concentration 10 nM)
Outline: as §1

[10] = test system: PPARg:RXRa 90nM:30nM, anti-RXR (NR concentration 90 nM, RXRa partner concentration 30 nM)
Outline: as §1

Sequence: CGAACTAGATCAAGGACAGTGAATCTCCGCACGC
- PBM binding z-score [1]: -0.0387
- PBM binding z-score [2]: -0.559
- PBM binding z-score [3]: -0.0881
- PBM binding z-score [4]: -0.756
- PBM binding z-score [5]: -0.00382
- PBM binding z-score [6]: -0.388
- PBM binding z-score [7]: 0.599
- PBM binding z-score [8]: -0.0723
- PBM binding z-score [9]: -0.423
- PBM binding z-score [10]: -0.36

Sequence: TCATATAGGTAAAGGTGAGAGTCGAACGATATGA
- PBM binding z-score [1]: 0.752
- PBM binding z-score [2]: 0.731
- PBM binding z-score [3]: -0.322
- PBM binding z-score [4]: 1.01
- PBM binding z-score [5]: -0.291
- PBM binding z-score [6]: 2.5
- PBM binding z-score [7]: 3.11
- PBM binding z-score [8]: 4.06
- PBM binding z-score [9]: 4.06
- PBM binding z-score [10]: 3.83

Sequence: AGAACGAGGGCACGCTGAGTTGATATCAGAGTAG
- PBM binding z-score [1]: 0.635
- PBM binding z-score [2]: 0.337
- PBM binding z-score [3]: -0.489
- PBM binding z-score [4]: -0.0642
- PBM binding z-score [5]: -0.77
- PBM binding z-score [6]: 2.02
- PBM binding z-score [7]: 2.14
- PBM binding z-score [8]: 1.79
- PBM binding z-score [9]: 0.489
- PBM binding z-score [10]: 1.22

Sequence: CGTCCAAGGTCATAGGAGGTCAGTAAAGACAGAT
- PBM binding z-score [1]: 7.75
- PBM binding z-score [2]: 7.7
- PBM binding z-score [3]: 5.05
- PBM binding z-score [4]: 6.36
- PBM binding z-score [5]: 1.18
- PBM binding z-score [6]: 5.96
- PBM binding z-score [7]: 5.82
- PBM binding z-score [8]: 6.05
- PBM binding z-score [9]: 2.41
- PBM binding z-score [10]: 4.8

Sequence: TATACAGGGTCAAAGGCAAGAGTACGAATGTCGA
- PBM binding z-score [1]: 6.51
- PBM binding z-score [2]: 6.12
- PBM binding z-score [3]: 2.15
- PBM binding z-score [4]: 4.62
- PBM binding z-score [5]: 2.67
- PBM binding z-score [6]: 5.97
- PBM binding z-score [7]: 7.76
- PBM binding z-score [8]: 6.96
- PBM binding z-score [9]: 4.69
- PBM binding z-score [10]: 6.75

Sequence: TCTGGTTGGTCAAAGGTCACACACTCGAAATGCG
- PBM binding z-score [1]: 6.33
- PBM binding z-score [2]: 5.91
- PBM binding z-score [3]: 4.59
- PBM binding z-score [4]: 5.75
- PBM binding z-score [5]: 2.86
- PBM binding z-score [6]: 6.43
- PBM binding z-score [7]: 10.3
- PBM binding z-score [8]: 9.3
- PBM binding z-score [9]: 8.98
- PBM binding z-score [10]: 10.5

Sequence: TCTCGGAGGACACGAAAGGTAAGAGCTCGACATC
- PBM binding z-score [1]: 0.311
- PBM binding z-score [2]: -0.0644
- PBM binding z-score [3]: -0.636
- PBM binding z-score [4]: -0.242
- PBM binding z-score [5]: -1.12
- PBM binding z-score [6]: 0.039
- PBM binding z-score [7]: 0.278
- PBM binding z-score [8]: 0.941
- PBM binding z-score [9]: 2.19
- PBM binding z-score [10]: 1.28

Sequence: CCAGACAGGGGAAAGGTAACTCAGTCTGGTACGC
- PBM binding z-score [1]: -0.0858
- PBM binding z-score [2]: -0.233
- PBM binding z-score [3]: -0.21
- PBM binding z-score [4]: 0.0681
- PBM binding z-score [5]: -0.648
- PBM binding z-score [6]: 1.46
- PBM binding z-score [7]: 2.34
- PBM binding z-score [8]: 3.79
- PBM binding z-score [9]: 1.37
- PBM binding z-score [10]: 3.25

Sequence: ACTTACGGGGCAACGAGGTTATAGCACGCGTATA
- PBM binding z-score [1]: 0.934
- PBM binding z-score [2]: 0.688
- PBM binding z-score [3]: -0.335
- PBM binding z-score [4]: 1.73
- PBM binding z-score [5]: 0.511
- PBM binding z-score [6]: 2.21
- PBM binding z-score [7]: 1.64
- PBM binding z-score [8]: 1.26
- PBM binding z-score [9]: 0.448
- PBM binding z-score [10]: 1.2

Sequence: TCATATAGGTATATGCTAGGTGAAAGTCCGATCT
- PBM binding z-score [1]: 0.567
- PBM binding z-score [2]: 0.913
- PBM binding z-score [3]: 0.175
- PBM binding z-score [4]: 0.545
- PBM binding z-score [5]: -0.249
- PBM binding z-score [6]: 0.818
- PBM binding z-score [7]: 0.703
- PBM binding z-score [8]: 1.78
- PBM binding z-score [9]: 3.31
- PBM binding z-score [10]: 2.54

Sequence: CCTATTAGTTGACCATAAGGGCTACCGAAGCTCG
- PBM binding z-score [1]: 0.118
- PBM binding z-score [2]: 0.0436
- PBM binding z-score [3]: 0.338
- PBM binding z-score [4]: 0.131
- PBM binding z-score [5]: 0.649
- PBM binding z-score [6]: -0.0868
- PBM binding z-score [7]: 0.355
- PBM binding z-score [8]: 0.0189
- PBM binding z-score [9]: 0.219
- PBM binding z-score [10]: 0.0475

Sequence: AGAATGAGGTTATTAAGATCTGGGAATTGCGGTC
- PBM binding z-score [1]: 1.76
- PBM binding z-score [2]: 1.89
- PBM binding z-score [3]: 0.216
- PBM binding z-score [4]: 1.26
- PBM binding z-score [5]: -0.139
- PBM binding z-score [6]: 2.79
- PBM binding z-score [7]: 0.924
- PBM binding z-score [8]: 1.47
- PBM binding z-score [9]: 0.36
- PBM binding z-score [10]: 0.922

Sequence: TCTTGTAGATCAAAGGTTAAGAGAGCCGAAGCCT
- PBM binding z-score [1]: 1.58
- PBM binding z-score [2]: 1.77
- PBM binding z-score [3]: 0.0362
- PBM binding z-score [4]: 1.91
- PBM binding z-score [5]: -0.272
- PBM binding z-score [6]: 4.75
- PBM binding z-score [7]: 8.74
- PBM binding z-score [8]: 8.28
- PBM binding z-score [9]: 8.05
- PBM binding z-score [10]: 8.92
